# High-throughput results from PubChem BioAssay.
# Most compounds without a hit are left out; they make up all but 14% or so of the library.
# USP30 block: inhibitors of human USP30 deubiquitinase. Q70CQ3. purified USP30, Ub-rhodamine cleavage fluorescence. inhibition, % at 25 µM. 47,000 compounds, 5.3% hits
# USP17 block: blocks human USP17 ubiquitin-rhodamine cleavage. 47,000 compounds, 6.5% hits. inhibition, % at 50 µM. A8MUK1. purified USP17, Ub-rhodamine cleavage fluorescence, 3 h. AID 1645855
# Target sequence (A8MUK1 whole entry, looked up): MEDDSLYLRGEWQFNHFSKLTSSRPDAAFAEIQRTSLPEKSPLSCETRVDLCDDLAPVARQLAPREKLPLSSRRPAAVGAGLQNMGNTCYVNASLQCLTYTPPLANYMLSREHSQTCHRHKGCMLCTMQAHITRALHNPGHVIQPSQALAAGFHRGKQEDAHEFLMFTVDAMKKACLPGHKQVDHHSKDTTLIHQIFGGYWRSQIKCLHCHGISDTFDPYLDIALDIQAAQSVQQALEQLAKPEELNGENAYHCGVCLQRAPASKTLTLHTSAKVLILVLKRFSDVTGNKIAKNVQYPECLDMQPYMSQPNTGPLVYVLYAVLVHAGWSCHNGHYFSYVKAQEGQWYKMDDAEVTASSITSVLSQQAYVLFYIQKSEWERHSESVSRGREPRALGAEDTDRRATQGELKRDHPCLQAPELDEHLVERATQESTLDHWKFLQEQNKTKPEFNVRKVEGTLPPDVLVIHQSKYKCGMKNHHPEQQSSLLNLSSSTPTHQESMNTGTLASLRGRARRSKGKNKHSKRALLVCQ
# USP28 block: human USP28 deubiquitinase inhibition; Q96RU2; purified USP28, Ub-rhodamine cleavage fluorescence, 30 min; inhibition, % at 25 µM; 47,000 compounds, 3% hits; AID 1645857
# USP10 block: blocks human USP10 ubiquitin-rhodamine cleavage | 47,000 compounds, 1.1% hits | purified USP10, Ub-rhodamine fluorescence, 60 min | inhibition, % at 20 µM | Q14694 | AID 1645856
# USP8 inh: blocks human USP8 ubiquitin-rhodamine cleavage; purified USP8, Ub-rhodamine cleavage fluorescence, 30 min; inhibition, % at 20 µM; 47,000 compounds, 4.2% hits
# Numbers without * were called inactive; i = inactive; nt = no result given. Rule as the data show it: active = inhibition above about 30%; inactive = the rest.
SMILES,USP30 block,USP17 block,USP28 block,USP10 block,USP8 inh
c1ccc(-c2cc3c(NCc4ccccn4)ncnc3s2)cc1,26.2,35.1*,26.3,5.1,20.8
O=C(COC(=O)C1(c2ccccc2F)CCCC1)Nc1ccc2c(c1)OCCO2,28.9,18.3,25.2,6.7,12.4
COc1ccccc1CNC(=O)Cn1cnc2c(-c3ccccc3)csc2c1=O,32.8*,20.7,20.0,40.4*,69.7*
Cc1ccc(Cn2c(CO)cnc2SCC(=O)Nc2ccc3c(c2)OCO3)cc1,28.4,-0.2,16.9,1.3,19.6
CCc1ccc(C(=O)OC(C)C(=O)Nc2sccc2C(N)=O)cc1 (centres undefined),-102.5,-3.3,-19.3,-1.3,-9.7
NS(=O)(=O)c1ccc(CCNC(=O)c2nc(-c3ccccc3)n(-c3ccccc3)n2)cc1,-26.5,-9.0,-5.4,0.1,-10.9
Cc1ccccc1NC(=O)CNc1ccc(C#N)cc1,-6.8,-7.4,0.4,-4.7,8.9
CC(=O)Nc1ccc(C2C3=C(CC(C)(C)CC3=O)Nc3onc(C)c32)cc1 (centres undefined),18.6,7.5,6.0,-0.9,15.9
O=C(c1cc(C2CC2)on1)N1CCc2ccccc2C1,-33.4,-4.7,0.0,-3.9,-4.4
c1cncc(CN2CCC(c3ccnc(Nc4cncnc4)n3)CC2)c1,19.3,5.8,18.0,1.8,24.3
COc1ccc(C(=O)Nc2ccc(O)cc2C(=O)O)cc1OC,31.9*,18.2,19.3,3.9,32.9*
COc1ccccc1CNC(=O)C1c2ccccc2C(=O)N1Cc1ccc(C)cc1 (centres undefined),86.2*,75.2*,9.3,3.7,27.1
Cc1scc2nc(C(=O)NCc3cccnc3)nc(N(C)C)c12,-134.1,-26.5,-50.7,-9.5,-15.1
COc1cccc(NC(=O)C2CCN(C(=O)c3cc(-c4cccnc4)n[nH]3)CC2)c1,9.1,0.0,56.8*,1.7,12.3
Cc1nnc(-c2nnc(NCc3ccccc3)c3ccccc23)o1,26.3,-2.7,12.0,3.9,4.4
COc1ccc(Cl)cc1NC(=O)COC(=O)c1c2c(nc3ccccc13)CCC(C)C2 (centres undefined),-10.3,-7.5,3.8,-5.7,5.3
CNc1nc2c(c(=O)n1C)CN(S(=O)(=O)c1ccc(OC(F)(F)F)cc1)CC2,13.2,7.9,4.7,0.1,8.8
O=c1cc(CN2CCOCC2)nc2nc(NCc3ccccc3)[nH]n12,23.2,11.0,2.2,-10.5,27.0
CN1C(=O)[C@@H]2CN(C(=O)Nc3ccncc3)CCN2C(=O)[C@@H]1Cc1ccccc1,20.1,6.9,7.7,0.6,5.3
CC(=O)c1ccc(-n2nnc(C(=O)c3ccc(Cl)cc3Cl)c2C)cc1,-40.3,-1.1,-16.8,8.4,-2.5
Cc1sc2ncnc(SCC(=O)c3cc(C)n(Cc4ccco4)c3C)c2c1C,-142.3,38.8*,18.8,2.4,62.9*
COc1ccc(C)cc1NS(=O)(=O)c1ccc2c(c1)C(C)(C)C(=O)N2C,-19.5,4.1,3.0,0.3,-40.1
Cc1cccc(NC(=O)c2cccc(N3C(=O)CCS3(=O)=O)c2)c1,14.7,3.6,-0.6,0.0,19.3
O=C(CSc1ncnc2c1oc1ccccc12)Nc1ccc(Cl)c(Cl)c1,nt,23.1,nt,-0.3,-1.3
CCCCCCCCCCCC[C@@]1(C(=O)O)OC(=O)[C@@H](O)[C@@]1(O)C(=O)O,41.4*,16.0,5.1,22.5,10.2
SMILES,USP30 block,USP17 block,USP28 block,USP10 block,USP8 inh
COc1ccc(OCC(=O)Nc2ccc3c(c2)CCC(=O)N3Cc2ccccc2)cc1,32.4*,12.6,14.4,10.1,0.8
O=S(=O)(Nc1ccc2oc(-c3ccncc3)nc2c1)c1ccccc1,30.4*,54.5*,32.1*,5.2,1.9
O=C(Nc1ccc(-c2cn3ccsc3n2)cc1)c1ccc(Cl)c([N+](=O)[O-])c1,82.3*,12.2,32.2*,67.0*,97.4*
Cc1cccc(OCCn2c(CCNC(=O)C3CCCCC3)nc3ccccc32)c1,78.7*,41.7*,11.4,31.7*,48.5*
CCOc1c(OC)cccc1C1CN2C(=O)CN(C3CCCC3)C(=O)[C@]2(C)c2[nH]c3ccccc3c21 (some centres undefined),22.4,18.1,-15.7,-2.6,-14.1
O=C1C(=O)N(c2nc3ccc(F)cc3s2)C(c2ccc(F)cc2)/C1=C(\O)c1ccc(F)cc1 (centres undefined),-109.7,-79.9,1.3,61.4*,-39.7
Cc1ccc2c(=O)c(C(=O)Nc3ccc(F)cc3)cn(CC(=O)NC3CCCC3)c2n1,-47.0,nt,-17.7,-4.7,7.0
COc1cc(OC)cc(C(=O)Nc2n[nH]c(C)c2-c2cccc(C)c2)c1,16.0,-8.7,26.8,1.7,-38.9
O=C(COc1ccc(Br)cc1)Oc1ccc(-n2cnnn2)cc1,-17.9,-6.4,-6.0,1.3,11.5
Cc1cc(C(=O)N2CC(C(=O)Nc3ccc4c(c3)OCCO4)C2)no1,-34.9,-23.5,4.7,-3.2,-70.5
COc1cc2c(cc1OC)-c1cc(NCc3cc(OC)c(OC)c(OC)c3)nc(=O)n1CC2,-5.2,nt,1.0,-7.6,-23.1
CCOc1ccccc1Nc1nc2ccccc2n2cnnc12,29.0,38.6*,-0.8,-4.2,6.7
c1ccc2c(-c3nc(C4CC4)no3)nnc(NCc3ccncc3)c2c1,29.4,53.3*,4.2,-2.1,3.4
Cc1cccc(C)c1NC(=O)C(C)n1c(C)nc2onc(C)c2c1=O (centres undefined),43.4*,nt,0.0,3.5,8.3
O=C(Nc1ccccc1)c1ccc2c(c1)CC(c1ccccc1)OC2=O (centres undefined),16.8,74.2*,4.7,6.7,31.7*
O=C(Cc1ccc(F)cc1)N1CCC(c2nc(-c3ccccc3)no2)CC1,13.9,4.4,-1.0,-1.5,-1.4
Cc1ccc(NC(=O)CCc2nc(CSc3nnc(-c4ccccc4)o3)no2)cc1,14.6,6.0,3.7,-1.7,-31.4
COc1ccccc1-c1nc(-c2nnn(Cc3ccccc3)c2C)no1,27.1,24.3,45.3*,6.4,7.6
CCCCCC1CC2=C(C(=O)OC2=O)C(O)C(O)(CCCC)CC2=C1C(=O)OC2=O (centres undefined),9.0,14.9,21.9,1.3,7.5
Cc1c(OCC(=O)NCc2ccccc2Cl)ccc2c3c(c(=O)oc12)CCC3,8.6,19.4,2.3,22.8,51.6*
O=C(Nc1ccc(CN2CCOCC2)cc1)c1cccc([N+](=O)[O-])c1,-3.2,-31.5,0.0,-1.2,-1.6
CC1(C)OC(=O)[C@]2(C)C[C@@H](C(=O)Nc3cccc4cccnc34)[C@@]1(C)N2,-0.8,-5.1,0.6,-2.1,-4.3
O=C(Nc1ccccc1Br)c1ccn(COc2ccccc2F)n1,34.3*,64.8*,18.9,6.3,5.6
O=C(Cc1ccc(-n2c(=O)c3ccccc3n(CC(=O)Nc3ccc(Cl)cc3Cl)c2=O)cc1)NCc1ccco1,16.4,21.0,10.4,45.8*,55.7*
Clc1cccc(N2CCN(c3ncnc4nc[nH]c34)CC2)c1,5.1,56.4*,4.9,-0.3,-6.0
CCn1c(COc2ccc(OC)cc2)nnc1SCc1ccccc1Cl,32.1*,19.3,25.0,3.6,5.5
